This passage reports activation results from PubChem BioAssay AID1346428 (National Center for Advancing Translational Sciences (NCATS), 2018).

SMILES strings stand for the structures. “And” between values parts separate entries of the source, which are not always exact repeats. Equal entries are not always repeated. The whole screen tested about 48,000 compounds, of which about 1,200 (2.5%) were called active. Not shown: some 2% with an inconclusive outcome. The sample holds actives, similar compounds and a random draw of the others, so the mix is not that of the screen.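 How the source made its calls: active means activation of at least 60% and not above a set upper limit (about 1 call in 100 departs from these limits); inconclusive means activation of 40% to 60%, or above that upper limit; inactive means activation under 40%.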 Where a structure was tested more than once in an assay, its records may differ in their call.

Chain of Probable G-protein coupled receptor 32 (Homo sapiens) (O75388 whole entry, looked up, the tested form may be a part): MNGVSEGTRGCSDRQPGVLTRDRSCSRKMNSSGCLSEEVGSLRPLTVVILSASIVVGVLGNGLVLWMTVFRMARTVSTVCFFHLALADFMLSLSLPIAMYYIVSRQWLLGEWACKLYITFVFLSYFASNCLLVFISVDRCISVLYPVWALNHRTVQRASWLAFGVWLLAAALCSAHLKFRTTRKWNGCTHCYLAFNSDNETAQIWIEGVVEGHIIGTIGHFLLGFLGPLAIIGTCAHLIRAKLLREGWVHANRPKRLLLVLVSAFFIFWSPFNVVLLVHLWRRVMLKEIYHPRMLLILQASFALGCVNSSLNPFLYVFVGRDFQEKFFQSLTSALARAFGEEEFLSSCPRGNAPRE

In this assay the target is Probable G-protein coupled receptor 32 (Homo sapiens) (UniProt O75388). Nature of the assay: qHTS for Agonists of Human Resolvin D1 Receptor DRV1. The note with it: CHO-K1 GPR32 beta-arrestin PathHunter luminescence, 90 min; at 76.9 µM; stronger effect = higher value; zero percent set by DMSO-only wells. Summed up:
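PathHunter enzyme-fragment complementation, CHO-K1 GPR32 stable line; 2,500 cells/well, overnight attach; cpd 90 min 37 °C 5% CO2; detection reagent 1 h RT; chemiluminescence. DMSO = EC0.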
For the compound `CCc1cccc(NC(=O)c2cc(-c3ccccc3)n[nH]2)c1`, the activation was -0.275% (inactive).

Turning to `CN1CC[C@H](c2c(O)cc(O)c3c(=O)cc(-c4ccccc4Cl)oc23)[C@H](O)C1`, the activation was -16.5% (inactive).

For the compound `Cc1cccc(CNS(=O)(=O)c2ccc(-c3cnc(C4CC4)o3)cc2)c1`, the activation was -14.5% (inactive).

For the compound `CN(Cc1ccco1)S(=O)(=O)c1nnc(NC(=O)c2ccccc2)s1`, the activation was 18.1% (inactive).

Consider `CCOc1ccc(CCNC(=O)c2csc3c2CCCCC3)cc1`, for which the activation was 3.74% (inactive).

Regarding `CCOc1ccc(CCNC(=O)CSc2cc(=O)n(C)c3ccc(Cl)cc23)cc1OCC`, the activation was -7.71% (inactive).

For the compound `COCCCNC(=O)C1CCC(CNS(=O)(=O)c2ccc(OC)cc2)CC1` (stereo not drawn), the activation is -7.55% (inactive).

Regarding `CCCCN(CCCC)CCC(O)c1cc2c(Cl)cc(Cl)cc2c2cc(C(F)(F)F)ccc12` (stereo not drawn), the activation is 98.9% (active).

As for `CCNC(=O)CC1C(=O)N(c2ccc(F)cc2)C(=O)N1Cc1ccc(C)cc1` (stereo not drawn), the activation is 0.37% (inactive).

In the case of `CC(=O)c1ccc(N2CCN(C3C(=O)c4ccccc4N3C(C)=O)CC2)cc1` (stereo not drawn), the activation was -28.3% (inactive).

`CC1CCCN(Cc2c(O)ccc3c(=O)c(Oc4ccc(C(C)(C)C)cc4)c(C(F)(F)F)oc23)C1` (stereo not drawn): the activation was 64.7% (active).

Regarding `COC(=O)c1c(NC(=O)CCCOc2ccccc2)sc2c1CCC(C)C2` (stereo not drawn), the activation was 7.01% (inactive).

Consider `Cc1ccc(Oc2c(C(F)(F)F)oc3c(CN4CCCCC4)c(O)ccc3c2=O)cc1`, for which the activation is -34.2% (inactive).

Take `COc1cccc(CNC(=O)CCc2nc(-c3ccc(C)cc3)no2)c1`: the activation is 92.5% (active).

As to `COc1cccc(NC(=O)CSc2cc(=O)n(C)c3ccc(Cl)cc23)c1`, the activation is 66.2% (active).

For `O=C(Nc1cc(C(F)(F)F)ccc1Cl)c1cc2nc(-c3ccc4c(c3)OCO4)cc(C(F)(F)F)n2n1`, the activation is -10.2% (inactive).

On to `CCc1cccc(CC)c1NC(=O)Cn1c(=O)c(-c2cc(C)ccc2NC(C)=O)nc2ccccc21`, for which the activation was -6.44% (inactive).

`O=C(c1ccc2c(c1)N(Cc1ccccc1)C(=O)c1ccccc1S2(=O)=O)N1CCC(Cc2ccccc2)CC1`: the activation was -8.72% (inactive).

On to `COc1ccc(CC(=O)Nc2ccc(-c3nc4ccccc4s3)c(C)c2)cc1`, for which the activation was 27.8% (inactive).

For `CCC(C(=O)OCCN(CC)CC)c1ccccc1` (stereo not drawn), the activation was 1.87% (inactive).

Regarding `Cc1cc2nc(-c3ccc(NC(=O)c4cc5ccccc5o4)cc3)oc2cc1C`, the activation is -3.47% (inactive).

For `COc1ccc(-c2onc(C)c2C)cc1S(=O)(=O)NCCc1ccccc1`, the activation was 3.28% (inactive).

Consider `COc1ccc(NC(=O)CSc2nc3ccccc3n2CC(=O)N2CCCCC2C)cc1` (stereo not drawn), for which the activation is -15.6% (inactive).

`COc1ccc(-c2noc(CSc3nc4ccc(C)cc4[nH]3)n2)cc1`: the activation is 23.5% (inactive).

As for `CC(C)(C)c1ccc(S(=O)(=O)N2CCN(C(=O)c3cc(-c4ccc(Br)cc4)n[nH]3)CC2)cc1`, the activation is -6.87% (inactive).

`CCOc1ccc(N(CC)C(=O)c2cc3c(=O)oc4ccccc4c3s2)cc1`: the activation is 21.3% (inactive).

`CCOc1ccc(NC(=O)c2c(NC(=O)Cc3ccccc3)sc3c2CCC(C)C3)cc1` (stereo not drawn): the activation was -11.2% (inactive).

Take `COc1cccc(-c2nnc3n(CCc4ccccc4)c(=O)c4ccccc4n23)c1O`: the activation was 77.1% (active).

`Cc1ccccc1C(=O)Nc1nnc(S(=O)(=O)N(C)c2ccc(Cl)cc2)s1`: the activation is 8.7% (inactive).

In the case of `Cc1ccc(NC(=O)C(Cc2ccccc2)NS(=O)(=O)c2ccc3c(c2)oc(=O)n3C)cc1C` (stereo not drawn), the activation is 4.78% (inactive).

Consider `CCCS(=O)(=O)N1CCC(n2c(C(F)(F)F)nc3cccnc32)CC1`, for which the activation is -3.95% (inactive).

Regarding `CCOc1ccc(NC(=O)c2cnn(-c3ccccc3)c2-n2cccc2)cc1`, the activation was -6.74% (inactive).

Regarding `CC(C)c1ccc(NC(=O)c2ccc3c(O)c(S(=O)(=O)c4ccccc4)c(=O)[nH]c3c2)cc1`, the activation is -0.853% (inactive).

With `Cc1ccc(/C=C(\C#N)C(=O)Nc2cc(C)ccc2C)cc1`, the activation was 98.1% (active).

With `Cc1ccc(C)c(S(=O)(=O)n2nc(C)c(S(=O)(=O)N3CCC(C)CC3)c2C)c1`, the activation was -11.2% (inactive).

On to `O=S(=O)(Nc1ccc2nc(-c3cccc(Cl)c3)oc2c1)c1ccccc1`, for which the activation is 93.4% (active).

`CCN(C(=O)Cn1c(=O)nc(-c2ccccc2)c2cc(Cl)ccc21)c1cccc(C)c1`: the activation is -7.41% (inactive).

In the case of `CCCC(C(=O)OCCN(CC)CC)(c1ccccc1)c1ccccc1`, the activation is 60.2% (active) and -17.3% (inactive).

On to `O=C(NCCc1ccccc1)c1ccc2c(c1)N(Cc1ccccc1)C(=O)c1ccccc1S2(=O)=O`, for which the activation is 92.4% (active).

Take `CC(C)CC(=O)Nc1nnc(S(=O)(=O)N(C)c2ccc(Cl)cc2)s1`: the activation is -5.88% (inactive).

`CCN(CCCNC(=O)Cn1ncc2c3ccccc3n(C)c2c1=O)Cc1ccccc1`: the activation was -3.31% (inactive).

For `Cc1oc2ccc(O)c(CN3CCCCC3)c2c1C(=O)Nc1cccc(C(F)(F)F)c1`, the activation is 106% (active).

On to `Cc1ccc(NC(=O)Cn2c(=O)n(-c3ccccc3)c(=O)c3c4c(sc32)CCCC4)cc1`, for which the activation is -1.44% (inactive).

As to `CCOC(=O)c1c(C)[nH]c(CCC(=O)NCCCN2CCN(c3cccc(Cl)c3)CC2)c1C`, the activation was 3.48% (inactive).

Turning to `O=C(NCCc1ccccc1)c1ccc2c(c1)N(Cc1ccc(F)cc1)C(=O)c1ccccc1S2(=O)=O`, the activation was -31.8% (inactive).

Turning to `O=C(NC1CC(=O)N(c2ccc(F)cc2)C1)C1CCCCC1` (stereo not drawn), the activation is -2.56% (inactive).

With `Cc1ccc(-c2cnc(NCc3ccc(C(C)C)cc3)n2C)cc1`, the activation was -44.5% (inactive).

For the compound `Cc1ccccc1C(=O)NCc1nc(-c2ccc(Cl)cc2)no1`, the activation was -2.46% (inactive).

For `Cc1ccc(NC(=O)c2ccc(CN3CC(=O)N4CCCCC4C3=O)cc2)c(Cl)c1` (stereo not drawn), the activation was -8.29% (inactive).

Take `COc1ccc(OCCCn2c(C3CC(=O)N(c4ccc(F)cc4)C3)nc3ccccc32)cc1` (stereo not drawn): the activation is 1.68% (inactive).

As to `O=C(CSc1ncc(CO)n1Cc1ccc(Cl)cc1)NCc1ccc(F)cc1`, the activation is 39.5% (inactive).

For `O=C(COCc1cc(-c2ccc3c(c2)OCO3)on1)N1CCN(c2cccc(Cl)c2)CC1`, the activation is -10.3% (inactive).

As to `CC(C)NC(=O)c1nn(-c2ccccc2F)nc1CO`, the activation is -8.71% (inactive).
